Compound activity as filed in PubChem BioAssay.
Hits are enriched below; roughly 7.5% of the tested compounds scored in any of these assays.
Luc counter = blocks Kinase-Glo luciferase, a counter-screen artifact | Kinase-Glo luciferase, ATP luminescence, 8 min | Potency, µM (series often up to 38.3 µM), for the others: top-dose activity change, negative = inhibition, actives largely listed as inhibitors | Q27757 | 0.28% of 200,000 active | AID 1379; note: % is set by controls: 0 for no effect and ±100 for the full control effect; nearly all actives have a fitted effect of over 60% in size
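Compound is pinned into ATP-containing buffer (10 uM ATP, imidazole pH 7.2, 7 mM MgCl2). Kinase-Glo luciferase reagent is then added. Light output is recorded following an 8-min room-temperature incubation.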
SMN2 splice enh = enhancers of SMN2 splice variant expression | Potency, µM (highest dose often 46.1 µM), inactives show at the highest dose activity change, positive = activation, usual class: activators | 2.8% of 210,000 active | HEK293 SMN2-luciferase splicing reporter, luminescence, 30-36 h; note: % of control where 0% means no effect; nearly all actives have a fitted effect of over 55% in size
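HEK293 cells carry an SMN2 minigene-luciferase reporter in which exon 7 inclusion puts luciferase in frame. Cells were seeded at 2000 cells/well, attached for 10-12 hours, then exposed to compounds for 30-36 hours at 37C before ONE-Glo luminescence.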
ELG1 genotox = inducers of genotoxicity in HEK293T ELG1-luciferase cells. HEK293T ELG1-luciferase reporter, luminescence, 16 h. Potency, µM (top dose mostly 46 µM), inactives show at the highest dose activity change, positive = activation, hits mostly activators. 1.3% of 330,000 active. AID 504466; note: % of control where 0% means no effect; nearly all actives have a fitted effect of over 60% in size
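DMSO vehicle served as control against compound-treated ELG1-luciferase HEK293T cells; exposure lasted 16 hr at 37 °C and 5% CO2, followed by ONE-Glo luminescence detection after 30 min.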
NPC1 prom act = NPC1 promoter activation. AID 485313. 2.4% of 320,000 active. Potency, µM (highest dose often 9.22 µM), inactives show at the highest dose activation, hits mostly activators. Huh7 NPC1 promoter luciferase reporter, 24 h; note: % of control where 0% means no effect; nearly all actives have a fitted effect of over 60% in size
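NPC1 promoter–luciferase Huh7 cells; 24 h compound; luminescence.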
Rab9 prom act = activates the Rab9 promoter | Potency, µM (series often up to 9.22 µM), for inactives: at the top dose activation, negative = inhibition, usual class: activators | 2.8% of 320,000 active | Huh7 Rab9 promoter-luciferase reporter, luminescence, 24 h; note: % of control where 0% means no effect; nearly all actives have a fitted effect of over 60% in size
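Luciferase signal after 10 min detection reagent at ambient indicates Rab9 promoter upregulation; stably transfected Huh7 cells were treated 24 h with compound in DMSO at 37 °C, 5% CO2.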
FLuc counter = counter-screen for miR-21 project: firefly luciferase inhibitors or activators; P08659; purified FLuc, Km substrates, luminescence inhibition; Potency, µM (highest dose often 57.5 µM), for inactives: at the top dose activity change, negative = inhibition, actives largely listed as inhibitors; 6.9% of 360,000 active;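 note: plate controls were vehicle for no effect and reference inhibitor for full effect; nearly all actives have a fitted effect of over 55% in size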
Target sequence (P08659 whole entry, looked up): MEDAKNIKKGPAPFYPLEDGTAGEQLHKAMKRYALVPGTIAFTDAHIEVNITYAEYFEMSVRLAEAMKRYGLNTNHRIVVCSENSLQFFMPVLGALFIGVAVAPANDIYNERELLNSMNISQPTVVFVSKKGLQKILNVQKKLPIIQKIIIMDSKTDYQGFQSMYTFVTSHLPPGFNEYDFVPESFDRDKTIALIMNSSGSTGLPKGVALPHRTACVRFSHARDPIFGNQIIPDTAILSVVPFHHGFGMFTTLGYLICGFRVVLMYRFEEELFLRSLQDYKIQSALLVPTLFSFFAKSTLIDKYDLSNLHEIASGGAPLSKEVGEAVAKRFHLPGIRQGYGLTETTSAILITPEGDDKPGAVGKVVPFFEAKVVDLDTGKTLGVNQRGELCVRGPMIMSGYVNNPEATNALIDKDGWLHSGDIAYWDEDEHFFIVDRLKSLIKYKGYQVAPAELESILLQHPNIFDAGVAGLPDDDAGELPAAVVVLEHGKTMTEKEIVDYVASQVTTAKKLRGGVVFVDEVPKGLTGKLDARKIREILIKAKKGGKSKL
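Purified P. pyralis luciferase, 10 nM final, with Km-level 10 uM D-luciferin and 10 uM ATP in 50 mM Tris acetate pH 7.5, 10 mM Mg acetate, 0.01% Tween-20, 0.05% BSA; 6-point qHTS titration about 60 µM downward; luminescence read.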
The depositor's hits bear a star; ? = inconclusive; / = not tested or not shown; [ ] = remark or other dose. Calls come from the whole dose curve; as a rule, active = well fitted curve in the direction sought with a large enough effect; inconclusive = small, poorly fitted or top-dose-only effect, or another doubt; inactive = no such curve, though single readings can be large; an effect the other way counts as inactive or inconclusive. Potency is the fitted concentration of half-maximal effect.

SMILES	Luc counter	SMN2 splice enh	ELG1 genotox	NPC1 prom act	Rab9 prom act	FLuc counter
CCc1ccc(C(=O)NNC(=O)c2cccc(N3C(=O)CCC3=O)c2)cc1	/	/	4%	-2%	-2%	11µM*
Cc1cccc(OCC(=O)Nc2ccc3c(c2)OCO3)c1C	-1%	0%	9%	9%	7%	19µM*
COc1cccc(C(=O)N2CCN(C(=O)COc3ccc4ccccc4c3)CC2)c1	/	/	-24%	-5%	-2%	6µM*
CC(=O)/C(C=Nc1noc(C)c1Br)=C(\C)O	/	/	0%	3%	2%	-2%
CCOc1ccc2nc(NS(=O)(=O)c3cccs3)sc2c1	/	/	1%	-2%	8%	?
CCCCc1ccc(Nc2ncnc3c2cnn3-c2ccc(C)cc2)cc1	/	/	/	/	/	-10%
COc1ccc(OCCCC(=O)Nc2cc([N+](=O)[O-])ccc2C)cc1	0%	-7%	-6%	?	10%	-2%
COc1ccccc1CNC(=O)CCc1c(C)nc2cc(-c3ccc(Cl)cc3)nn2c1C	/	16%	/	/	/	6%
O=C(Nc1ccccc1C(F)(F)F)c1cc2ccccn2n1	/	/	/	/	/	1.9µM*
O=C(Nc1ccc2c(c1)OCCO2)c1ccccc1	/	/	3.7µM*	0.45µM*	0.79µM*	3.4µM*
CCCNC(=S)N(Cc1ccccc1)Cc1nc2ccccc2c(=O)[nH]1	0%	8%	1%	0%	-4%	1%
CC(=O)Nc1cc(-c2nc3ccccc3s2)ccc1C	/	20%	/	/	/	6.7µM*
CCN1CCN(c2ncnc3c2cnn3-c2cc(Cl)ccc2C)CC1	/	/	/	/	/	-1%
C/C(=N\Nc1ccccn1)c1ccc2c(c1)OCO2	-2%	/	?	?	3.2µM*	21µM*
O=C(O)c1ccc(/C=N/O)cc1	/	/	1%	-5%	-1%	0%
Cc1ccc2nc(Nc3ncc4c(n3)CCCC4=O)nc(C)c2c1	10%	6%	0%	-2%	5%	-1%
CCc1ccc(S(=O)(=O)Nc2cc(-c3cn4ccccc4n3)ccc2C)cc1	/	9%	/	/	/	?
CC(Oc1ccccc1F)C(=O)Nc1ccc2ccccc2c1 (stereo not drawn)	2%	3.5µM*	2%	-4%	5%	?
CCOc1ccc(S(=O)(=O)NCCC(=O)NCC(c2ccco2)N2CCCCC2)cc1 (stereo not drawn)	/	/	-1%	0%	-6%	7%
Clc1ccc(-c2nc3c4cnn(-c5ccccc5Br)c4ncn3n2)c(Cl)c1	/	-2%	/	/	/	-17%
COC(=O)c1ccc(CSc2nc3ccccc3s2)o1	1%	?	16µM*	?	?	17µM*
CSc1ccccc1-c1nnc(-c2ccc(Cl)cc2Cl)o1	-13%	?	?	?	3.2µM*	2.1µM*
Cc1cccc(CNc2ncnc3ccc(-c4cccc(C)c4)cc23)c1	/	/	/	2%	-1%	-4%
COc1ccc(C(=O)COC(=O)c2cc(=O)c3ccccc3o2)cc1	/	/	0%	/	/	/
CCc1ccc(C(=O)NNC(=O)CN2C(=O)NC3(CCCC3)C2=O)cc1	/	/	5%	-4%	0%	15µM*
CCC(C)(C)c1ccc(Oc2cccc(C(=O)O)c2)cc1	-1%[7.66 µM]	22%[9.22 µM]	14%	1.8µM*	?	?
CC(C)c1ccc2oc(-c3ccc(NC(=O)c4cc5ccccc5o4)cc3)nc2c1	/	-23%	/	/	/	-2%
